Assay: E. coli growth modulation, two-sided OD650, primary screen, E. coli filamentation project, strain DRC41, 24 h (AID 1093);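 further: MC1000 strain lacking acrAB efflux and sulA so SOS filamentation is blocked; test concentration not given here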
Conditions: OD650, 24 h, higher = more signal, called active from +8 up or from −8 down

z-score, inactive:
C[C@@]1([C@@H](NS(=O)(=O)c2cccc3cccnc23)c2ccc(-c3ccccc3)cc2)C[C@H]1C1CCCCC1 -1.89, O=C1O[C@H](c2ccccc2)[C@H](c2ccccc2)N2[C@H]1[C@@H](C(=O)N1CCN(c3ncccn3)CC1)[C@]1(C(=O)Nc3ccc(C#CC4(O)CCCCCC4)cc31)[C@H]2c1ccc(O)cc1 2.61, C=CCC(OC(C)=O)[C@@H]1[C@@H](N(Cc2ccc(-c3ccccc3)cc2)C(=O)Cc2ccc(OC)cc2)c2cc(OCCCO)ccc2N1C(=O)c1ccc2ccccc2c1 (stereo partly drawn) -0.584, O=C(NC1CC1)[C@@H]1c2ccccc2C(=O)N(C2CCCCC2)[C@H]1c1ccc(CO)cc1 0.398, COC(=O)[C@@]1(Cc2ccccc2)[C@H]2c3cc(C(=O)N(C)C)n(Cc4nc5ccccc5[nH]4)c3C[C@H]2CN1C(=O)c1ccccc1 0.914, C=CCOC(=O)[C@@H]1[C@H]2C(=O)O[C@H](c3ccccc3)[C@H](c3ccccc3)N2[C@H](c2ccc(OCCOC(=O)[C@@H]3C[C@@H]4C(=O)N[C@@H](CC(C)C)C(=O)N4[C@@H]3c3ccc(O)cc3)cc2)[C@@]12C(=O)Nc1ccc(I)cc12 1.16, COCCOC(=O)N1C(=O)[C@@]2(c3cc(C#CCNC(N)=O)ccc31)[C@H](C(N)=O)[C@H]1C(=O)O[C@H](c3ccccc3)[C@H](c3ccccc3)N1[C@@H]2c1ccc(O)cc1 1.19, C=CCNC(=O)[C@H]1[C@@H]2C(=O)O[C@@H](c3ccccc3)[C@@H](c3ccccc3)N2[C@@H](c2ccc(OCCO)cc2)[C@]12C(=O)Nc1ccc(C#Cc3ccc(OC)cc3)cc12 0.741

— PubChem BioAssay
